Measured values published in PubChem BioAssay (EPA / NIEHS).
Inconclusive results are not listed. Calls of active or inactive are those of the source. Rule for the calls: active = hit-call score of the fitted dose curve at least 0.9, where 1 is the maximum; inconclusive = response in the unintended direction; inactive = score below 0.9.

Molecular target: Oxysterols receptor LXR-beta (Homo sapiens) (UniProt P55055)
Test: ATG_LXRb_TRANS: Attagene TRANS-FACTORIAL HepG2 Assay for human Liver X Receptor beta (LXRb) (AID 2282981)
Settings: HepG2 Attagene TRANS GAL4-LXRb reporter, mRNA
In short: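 After 24 h chemical treatment of transfected HepG2 cells carrying exogenous NR-Gal4 chimeras, reporter mRNA was quantified by fluorescent RT-PCR and capillary electrophoresis; activity taken as increase over DMSO controls.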

Sequence of Oxysterols receptor LXR-beta (Homo sapiens) (P55055 whole entry, looked up): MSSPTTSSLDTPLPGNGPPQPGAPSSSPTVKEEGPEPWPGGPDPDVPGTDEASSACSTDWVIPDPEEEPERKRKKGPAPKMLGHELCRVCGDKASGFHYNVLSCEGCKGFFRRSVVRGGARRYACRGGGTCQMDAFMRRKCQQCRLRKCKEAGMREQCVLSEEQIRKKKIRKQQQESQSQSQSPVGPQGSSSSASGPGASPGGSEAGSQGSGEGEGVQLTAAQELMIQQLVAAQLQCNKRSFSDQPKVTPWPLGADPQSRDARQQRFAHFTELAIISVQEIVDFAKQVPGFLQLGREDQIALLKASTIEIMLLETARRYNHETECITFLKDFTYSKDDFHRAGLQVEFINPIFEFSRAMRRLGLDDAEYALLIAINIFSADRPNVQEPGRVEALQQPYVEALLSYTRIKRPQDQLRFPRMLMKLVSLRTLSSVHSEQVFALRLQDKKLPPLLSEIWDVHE

SMILES	outcome
CC1(C)S[C@@H]2[C@H](NC(=O)[C@H](N)c3ccccc3)C(=O)N2[C@H]1C(=O)O	inactive
Cc1cc(C)c(S(=O)(=O)O)cc1N=Nc1cc(S(=O)(=O)O)c2ccccc2c1O	inactive
CCCc1c(OCCCCc2nn[nH]n2)ccc(C(C)=O)c1O	inactive
CCCCCCOC(=O)CCCCCCCC(=O)OCCCCCC	inactive
CC1=NN(c2cc(Cl)c(S(=O)(=O)O)cc2Cl)C(=O)C1N=Nc1ccc(S(=O)(=O)O)cc1 (configuration not stated)	inactive
O=C(O)Cc1c[nH]c2ccccc12	inactive
NCc1ccccc1	inactive
CCCCn1cc[n+](C)c1	inactive
Cc1cc(O)cc(C)c1Cl	inactive
CC(C)n1c(/C=C/[C@@H](O)C[C@@H](O)CC(=O)O)c(-c2ccc(F)cc2)c2ccccc21	inactive
CC1=C(CC=O)C(C)(C)CCC1	inactive
Cc1cccnc1	inactive
Cc1ccccc1S(N)(=O)=O	inactive
C=C(C)C(=O)OCC1CCCO1 (configuration not stated)	inactive
OCCOCCOCCOCCOCCO	inactive
CC(C)CC(=O)CC(C)CC(C)C (configuration not stated)	inactive
CCCOCCC	inactive
CN(C)CCC(c1ccc(Cl)cc1)c1ccccn1 (configuration not stated)	inactive
CC/C=C\CC1=C(C)CCC1=O	inactive
CC1=CCCC(C)(C)C12CCC(C)O2 (configuration not stated)	inactive
CC(=O)c1nccs1	inactive
O=C(O)c1nc(Cl)c(Cl)c(Cl)c1Cl	inactive

Molecular target: Hepatocyte nuclear factor 4-alpha (Homo sapiens) (UniProt P41235)
Sequence (P41235 whole entry, looked up): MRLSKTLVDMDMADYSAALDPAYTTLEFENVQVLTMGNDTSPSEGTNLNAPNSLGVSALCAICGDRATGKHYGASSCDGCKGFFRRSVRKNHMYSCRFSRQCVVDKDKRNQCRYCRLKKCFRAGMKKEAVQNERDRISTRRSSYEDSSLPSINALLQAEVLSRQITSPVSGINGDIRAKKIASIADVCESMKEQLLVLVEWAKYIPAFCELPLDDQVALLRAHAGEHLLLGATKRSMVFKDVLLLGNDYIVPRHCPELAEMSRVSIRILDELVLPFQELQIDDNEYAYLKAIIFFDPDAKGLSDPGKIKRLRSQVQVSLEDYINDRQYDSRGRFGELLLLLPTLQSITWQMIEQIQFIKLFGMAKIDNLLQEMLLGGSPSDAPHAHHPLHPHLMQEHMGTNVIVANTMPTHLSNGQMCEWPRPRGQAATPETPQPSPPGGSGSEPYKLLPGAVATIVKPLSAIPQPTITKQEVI
Test: ATG_HNF4a_TRANS: Attagene TRANS-FACTORIAL HepG2 Assay for human Hepatocyte Nuclear Factor 4 alpha (HNF4a) (AID 2282982)
Settings: HepG2 HNF4a transactivation reporter, mRNA readout
In short: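 Activity of an exogenous HNF4a–Gal4 fusion scored as induced GAL4-UAS reporter transcripts after 24 h chemical exposure of transfected human HepG2 cells. Read-out via RT-PCR with 6-FAM labelling and capillary electrophoresis; rise over DMSO baseline.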

SMILES	outcome
CC1(C)S[C@@H]2[C@H](NC(=O)[C@H](N)c3ccccc3)C(=O)N2[C@H]1C(=O)O	inactive
CCC(C)(CCC(C)C)C(=O)O (configuration not stated)	inactive
Cc1cc(C)c(S(=O)(=O)O)cc1N=Nc1cc(S(=O)(=O)O)c2ccccc2c1O	inactive
CCCc1c(OCCCCc2nn[nH]n2)ccc(C(C)=O)c1O	inactive
Clc1ccccn1	inactive
c1cc(N(CC2CO2)CC2CO2)ccc1Cc1ccc(N(CC2CO2)CC2CO2)cc1 (configuration not stated)	inactive
CCCCCCOC(=O)CCCCCCCC(=O)OCCCCCC	inactive
O=C(O)Cc1c[nH]c2ccccc12	inactive
NCc1ccccc1	inactive
CCCCn1cc[n+](C)c1	inactive
CC(C)CC(=O)O	inactive
C=C(C)C(=O)OCC1CCCO1 (configuration not stated)	inactive
C1=CCC=C1	inactive
CCCOCCC	inactive
CN(C)CCCN1c2ccccc2CCc2ccc(Cl)cc21	inactive
CC/C=C\CC1=C(C)CCC1=O	inactive
COC(OC)C(C)c1ccccc1 (configuration not stated)	inactive
F[B-](F)(F)F	inactive
COCCCN	inactive
CC1=CCCC(C)(C)C12CCC(C)O2 (configuration not stated)	inactive
CC(=O)c1nccs1	inactive
COc1ccccc1OCC(O)CO (configuration not stated)	inactive
OCCN(CCO)c1cccc(Cl)c1	inactive
O=C(O)c1nc(Cl)c(Cl)c(Cl)c1Cl	inactive
CC=CC(=O)O	inactive

Tested on: not listed separately
Test: ATG_M_06_TRANS: Attagene TRANS-FACTORIAL HepG2 Assay for M06 Transcription Factor (Internal Marker) (AID 2282983);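 note: reporter transcript level by RT-PCR then capillary electrophoresis fluorescence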
Settings: HepG2 Attagene TRANS M06 internal marker reporter
In short: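 mRNA levels of a reporter transcript, quantified as FAM fluorescence on capillary electrophoresis, served as readout. HepG2 cells expressing exogenous GAL4-chimera reporter constructs were exposed for 24 h. Gain of signal over DMSO was evaluated.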

SMILES	outcome
CC1(C)S[C@@H]2[C@H](NC(=O)[C@H](N)c3ccccc3)C(=O)N2[C@H]1C(=O)O	inactive
CCC(C)(CCC(C)C)C(=O)O (configuration not stated)	inactive
Cc1cc(C)c(S(=O)(=O)O)cc1N=Nc1cc(S(=O)(=O)O)c2ccccc2c1O	inactive
CCCc1c(OCCCCc2nn[nH]n2)ccc(C(C)=O)c1O	inactive
Clc1ccccn1	inactive
CCCCCCOC(=O)CCCCCCCC(=O)OCCCCCC	inactive
CC1=NN(c2cc(Cl)c(S(=O)(=O)O)cc2Cl)C(=O)C1N=Nc1ccc(S(=O)(=O)O)cc1 (configuration not stated)	inactive
CCCCn1cc[n+](C)c1	inactive
CC(C)CC(=O)O	inactive
C[Si](C)(C)O[Si](C)(C)O[Si](C)(C)C	inactive
Cc1cc(O)cc(C)c1Cl	inactive
CC(C)n1c(/C=C/[C@@H](O)C[C@@H](O)CC(=O)O)c(-c2ccc(F)cc2)c2ccccc21	inactive
CC1=C(CC=O)C(C)(C)CCC1	inactive
CC(O)(P(=O)(O)O)P(=O)(O)O	inactive
Cc1ccccc1S(N)(=O)=O	inactive
C=C(C)C(=O)OCC1CCCO1 (configuration not stated)	inactive
OCCOCCOCCOCCOCCO	inactive
C1=CCC=C1	inactive
CCCOCCC	inactive
CN(C)CCC(c1ccc(Cl)cc1)c1ccccn1 (configuration not stated)	inactive
CN(C)CCCN1c2ccccc2CCc2ccc(Cl)cc21	inactive
C[C@H]1C[C@H]2[C@@H]3CCC4=CC(=O)C=C[C@]4(C)[C@@]3(F)[C@@H](O)C[C@]2(C)[C@@]1(O)C(=O)CO	inactive
COC(OC)C(C)c1ccccc1 (configuration not stated)	inactive
CC1=CCCC(C)(C)C12CCC(C)O2 (configuration not stated)	inactive
OCCN(CCO)c1cccc(Cl)c1	inactive
O=C(O)c1nc(Cl)c(Cl)c(Cl)c1Cl	inactive
CC=CC(=O)O	inactive

Tested on: not listed separately
Test: ATG_M_32_TRANS: Attagene TRANS-FACTORIAL HepG2 Assay for M32 Transcription Factor (Internal Marker) (AID 2282984);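 note: transcript level of a background control reporter unit measured by RT-PCR and capillary electrophoresis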
Settings: HepG2 Attagene TRANS M32 internal marker reporter
In short: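 Internal background reporter in transfected HepG2: after 24 h chemical exposure, RNA reverse-transcribed, reporter cDNA amplified, fluorescently labelled and HpaI-cut, then sized by capillary electrophoresis. Gain of signal fitted against DMSO control.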

SMILES	outcome
CCC(C)(CCC(C)C)C(=O)O (configuration not stated)	inactive
Cc1cc(C)c(S(=O)(=O)O)cc1N=Nc1cc(S(=O)(=O)O)c2ccccc2c1O	inactive
CCCc1c(OCCCCc2nn[nH]n2)ccc(C(C)=O)c1O	inactive
Clc1ccccn1	inactive
c1cc(N(CC2CO2)CC2CO2)ccc1Cc1ccc(N(CC2CO2)CC2CO2)cc1 (configuration not stated)	inactive
CCCCCCOC(=O)CCCCCCCC(=O)OCCCCCC	inactive
O=C(O)Cc1c[nH]c2ccccc12	inactive
CCCCCCCCCCC1CO1 (configuration not stated)	inactive
NCc1ccccc1	inactive
Cc1cc(O)cc(C)c1Cl	inactive
CC(C)n1c(/C=C/[C@@H](O)C[C@@H](O)CC(=O)O)c(-c2ccc(F)cc2)c2ccccc21	inactive
CC1=C(CC=O)C(C)(C)CCC1	inactive
Cc1cccnc1	inactive
Cc1ccccc1S(N)(=O)=O	inactive
C=C(C)C(=O)OCC1CCCO1 (configuration not stated)	inactive
OCCOCCOCCOCCOCCO	inactive
C1=CCC=C1	inactive
CC(C)CC(=O)CC(C)CC(C)C (configuration not stated)	inactive
CN(C)CCC(c1ccc(Cl)cc1)c1ccccn1 (configuration not stated)	inactive
CC/C=C\CC1=C(C)CCC1=O	inactive
COC(OC)C(C)c1ccccc1 (configuration not stated)	inactive
F[B-](F)(F)F	inactive
COCCCN	inactive
CC1=CCCC(C)(C)C12CCC(C)O2 (configuration not stated)	inactive
CC(=O)c1nccs1	inactive
COc1ccccc1OCC(O)CO (configuration not stated)	inactive
O=C(O)c1nc(Cl)c(Cl)c(Cl)c1Cl	inactive
CC=CC(=O)O	inactive
